Some test systems named below: DU-145 prostate; K-562 leukemia; MALME-3M melanoma; MDA-MB-231 breast; RXF 393 renal; SF-268 CNS; SF-295 CNS; SF-539 CNS; UACC-257 melanoma; M14 melanoma.
What all share (assay): NCI-60 one-dose screen, 48 h (100 = growth as untreated, 0 = no growth, -100 = all killed)
Common to all, as to settings: 10 µM unless noted

This is part of a sample that, as a whole, favours compounds with a hit. Of some 83,000 tested, about 20% had one in any assay.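 Percent growth is the endpoint: 0 to 100 indicates growth inhibition (40 means 60% inhibition), 0 means no net growth, and negative values indicate cell death.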 Values without a mark were called inactive. The source made the active and inactive calls. Rule for the calls: active = growth percent below 10; inactive = the rest.

Consider `CCC(C)Oc1cc(/C=N/NC(=O)c2cnn3c2NC(c2ccccc2)C3)ccc1OC` (stereo not given), for which the growth in the assay on DU-145 prostate is 45.6%; in the assay with K-562 leukemia, 15.8%; in the assay with MALME-3M melanoma, 58.4%; in the assay on MDA-MB-231 breast, 39.4%; in the assay on RXF 393 renal it was 21%; with SF-268 CNS, 44.7%. For the same molecule, the growth in the assay with SF-295 CNS was 18.7%; in the assay with SF-539 CNS, 9.65% (active); in the assay on UACC-257 melanoma, 55.5%; in the assay on M14 melanoma, 34%.
As for `COc1ccc(-n2ncc3c4nc(OC)c(S(=O)(=O)c5ccccc5)cc4ccc32)cc1`, the growth with DU-145 prostate is 73%; with K-562 leukemia, 119%; in the assay on MALME-3M melanoma, 56.9%; in the assay with MDA-MB-231 breast it was 75.6%; with RXF 393 renal, 35.1%; in the assay on SF-268 CNS, 50.9%. The growth in the assay with SF-295 CNS was 84%; with SF-539 CNS, 30.7%; in the assay on UACC-257 melanoma it was 76.9%; with M14 melanoma, 85%.
Turning to `O=C1C(Br)=C(c2ccccc2)C(=O)C(Br)=C1c1ccccc1`, the growth with DU-145 prostate was 105%; in the assay on K-562 leukemia, 76.2%; in the assay with MALME-3M melanoma, 114%; in the assay with MDA-MB-231 breast, 94.6%; in the assay on RXF 393 renal, 102%; in the assay with SF-268 CNS it was 102%. The growth with SF-295 CNS was 97.9%; with SF-539 CNS, 98.6%; in the assay with UACC-257 melanoma it was 96.2%; in the assay with M14 melanoma, 104%.
With `Cc1nc2cc(Nc3nc(Nc4ccc(F)cc4)nc(N4CCCC4)n3)ccc2n1Cc1ccccc1`, the growth in the assay on DU-145 prostate was -41.5% (active); in the assay with K-562 leukemia, 0.0326% (active); in the assay on MALME-3M melanoma, -61.6% (active); in the assay on MDA-MB-231 breast, -59.7% (active); in the assay on RXF 393 renal, -83.5% (active); in the assay on SF-268 CNS, -26.3% (active). Besides, the growth in the assay with SF-295 CNS was -26.8% (active); in the assay on SF-539 CNS, -25% (active); with UACC-257 melanoma, -22.7% (active); in the assay on M14 melanoma, -48.1% (active).
With `Cc1nc2cc(Nc3nc(Nc4ccc(F)cc4)nc(-c4ccc(Cl)cc4)n3)ccc2n1Cc1ccccc1`, the growth is 81.4% in the assay with DU-145 prostate; 33.6% in the assay on K-562 leukemia; 72.5% in the assay with MALME-3M melanoma; 66% with MDA-MB-231 breast; 68.5% in the assay with RXF 393 renal; 54.9% in the assay with SF-268 CNS. The growth is 90.4% in the assay on SF-295 CNS, 92.6% with SF-539 CNS, 68.9% with UACC-257 melanoma and 58.3% in the assay on M14 melanoma.
For the molecule `CCCCCCCC/C=C\CCCCCCCCOc1cccc(CC(=O)NCC[N+]2(C)CCCC2)c1`, the growth in the assay on DU-145 prostate was 92.7%; with K-562 leukemia, 60.2%; in the assay on MALME-3M melanoma it was 88.9%; in the assay on MDA-MB-231 breast, 81.6%; with RXF 393 renal it was 13%; in the assay with SF-268 CNS, 65.5%. In addition, the growth in the assay on SF-295 CNS was 96.4%; with SF-539 CNS, 98.8%; in the assay with UACC-257 melanoma, 98.9%; in the assay with M14 melanoma, 89.2%.
As to `CCOC(=O)c1cnn(CC(O)c2ccc(F)cc2)c1NC(=O)Nc1ccccc1F` (stereo not given), the growth in the assay with DU-145 prostate was 102%; in the assay with K-562 leukemia, 97.5%; in the assay with MALME-3M melanoma it was 93.3%; in the assay with MDA-MB-231 breast, 91.2%; with RXF 393 renal it was 108%; with SF-268 CNS it was 99%. Moreover, the growth is 91.6% in the assay on SF-295 CNS, 95.1% in the assay on SF-539 CNS, 107% with UACC-257 melanoma and 93% in the assay on M14 melanoma.
Consider `COc1cc(/C=N/NC(=O)c2cnn3c2NC(c2ccccc2)C3)cc(OC)c1OC` (stereo not given), for which the growth in the assay on DU-145 prostate is 90.8%; in the assay on K-562 leukemia, 31.6%; with MALME-3M melanoma, 65.2%; in the assay on MDA-MB-231 breast it was 67.1%; in the assay with RXF 393 renal it was 87.7%; in the assay on SF-268 CNS, 81.4%. Moreover, the growth in the assay on SF-295 CNS is 53.1%; in the assay with SF-539 CNS, 68.1%; in the assay on UACC-257 melanoma, 86.5%; with M14 melanoma, 50.3%.
As for `COc1cccc(C2C3=C(COC3=O)N(CCO)c3cc4c(cc32)CCC4)c1` (stereo not given), the growth was -26.5% (active) in the assay on DU-145 prostate; 15.8% in the assay with K-562 leukemia; 57.3% in the assay with MALME-3M melanoma; -12% (active) with MDA-MB-231 breast; -3.06% (active) with RXF 393 renal; 22.6% in the assay on SF-268 CNS. The growth in the assay with SF-295 CNS is -27.5% (active); in the assay with SF-539 CNS it was -17.9% (active); in the assay on UACC-257 melanoma, 31.5%; in the assay with M14 melanoma, -13.7% (active).
On to `NS(=O)(=O)c1ccc(C(=O)N/N=C(\CS(=O)(=O)c2ccccc2)c2cc3cc(Br)ccc3o2)cc1`, for which the growth in the assay with DU-145 prostate was 101%; in the assay on K-562 leukemia, 106%; in the assay on MALME-3M melanoma it was 90.5%; in the assay with MDA-MB-231 breast it was 73.7%; with RXF 393 renal, 74.7%; with SF-268 CNS it was 73.3%. The growth in the assay with SF-295 CNS is 101%; in the assay with SF-539 CNS, 80.6%; with UACC-257 melanoma it was 94.8%; in the assay with M14 melanoma it was 111%.
Regarding `C=C1CC[C@@H]2[C@@](C)(CCC[C@]2(C)C(=O)O)[C@@H]1CC[C@H](CO)CCO`, the growth with DU-145 prostate is 112%; with K-562 leukemia, 106%; in the assay with MALME-3M melanoma, 93.8%; with MDA-MB-231 breast, 105%; in the assay with RXF 393 renal, 118%; with SF-268 CNS, 99.8%. The growth in the assay on SF-295 CNS was 103%; in the assay on SF-539 CNS it was 105%; in the assay on UACC-257 melanoma it was 109%; in the assay with M14 melanoma, 102%.
In the case of `COc1ccc(/C=C2\SC(=O)N(CN3CCN(c4cc5c(cc4F)c(=O)c(C(=O)O)cn5C4CC4)CC3)C2=O)cc1`, the growth with DU-145 prostate is 109%; with K-562 leukemia, 114%; with MALME-3M melanoma, 97.6%; with MDA-MB-231 breast, 106%; with RXF 393 renal, 108%; in the assay with SF-268 CNS, 99%. Further, the growth in the assay with SF-295 CNS was 99.6%; in the assay on SF-539 CNS, 107%; in the assay on UACC-257 melanoma, 96.7%; in the assay on M14 melanoma it was 88.6%.
Consider `O=C1/C(=C/c2ccc(Cl)cc2)CN(Cc2cn(CCCNc3ccnc4cc(Cl)ccc34)nn2)C/C1=C\c1ccc(Cl)cc1`, for which the growth is -11.6% (active) in the assay with DU-145 prostate; 0.972% (active) in the assay with K-562 leukemia; -64.6% (active) in the assay on MALME-3M melanoma; -58.4% (active) in the assay on MDA-MB-231 breast; -97.6% (active) with RXF 393 renal; -84.7% (active) in the assay on SF-268 CNS. Further, the growth was -56.1% (active) in the assay on SF-295 CNS, -91.5% (active) with SF-539 CNS, -69.4% (active) in the assay on UACC-257 melanoma and -64.9% (active) in the assay on M14 melanoma.

Source of the values: PubChem BioAssay (NCI).
